Assay results reported in PubChem BioAssay (NCI).
Values joined by “and” are separate entries in the source; they are usually repeats but may differ in a detail not shown here. Equal entries are not always repeated. Compounds without any hit were thinned out: in the full panel of roughly 79,000, 15% have a hit. Where a structure was tested more than once in an assay, its records may differ in their call. Active and inactive are the calls of the source. Cut-off read from the data, not from the text of the source: active = growth inhibition above about 70%; inactive = the rest.

Key:
[1] = NCI Yeast Anticancer Drug Screen. Data for the rad50 strain (AID 155);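 note: 0% = growth of vehicle-only cultures of the same strain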; details: S. cerevisiae rad50 strain growth inhibition, stronger effect = higher value
How it was run: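 Growth of the mutant yeast was measured after compound exposure and referenced to vehicle-treated cultures.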

[2] = NCI Yeast Anticancer Drug Screen. Data for the mec2-1 strain (AID 157); details: S. cerevisiae mec2-1 strain, stronger effect = higher value
How it was run: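 mec2-1 yeast strain, carrying an alteration in DNA damage repair or cell cycle control, was exposed to compounds; growth inhibition was measured relative to vehicle-treated controls.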

[3] = NCI Yeast Anticancer Drug Screen. Data for the sgs1 mgt1 strain (AID 161);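 note: 0% = growth of cultures given vehicle only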; details: S. cerevisiae sgs1 mgt1 strain, stronger effect = higher value
How it was run: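 Yeast cells carrying a defined DNA-repair defect were exposed to test compounds. Growth inhibition was measured relative to vehicle-treated controls.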

[4] = NCI Yeast Anticancer Drug Screen. Data for the cln2 rad14 strain (AID 165);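 note: 0% = growth equal to vehicle treated cultures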; details: S. cerevisiae cln2 rad14 strain, stronger effect = higher value
How it was run: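 Yeast carrying cln2 and rad14 alterations (cell cycle control and DNA damage repair) were exposed to compounds. Growth inhibition was measured against vehicle-treated controls.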

[5] = NCI Yeast Anticancer Drug Screen. Data for the bub3 strain (AID 167); details: S. cerevisiae bub3 mutant strain, stronger effect = higher value
How it was run: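 Whole-cell yeast assay. The mutant strain was incubated with compounds, and growth inhibition was determined by comparison with vehicle-treated cells.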

[6] = NCI Yeast Anticancer Drug Screen. Data for the mlh1 rad18 strain (AID 175); details: S. cerevisiae mlh1 rad18 strain growth inhibition, stronger effect = higher value
How it was run: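 Growth inhibition of the yeast strain was measured after compound exposure and expressed relative to vehicle-treated controls. The strain carries defined defects in DNA damage repair.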

[7] = at 5.0 µM (retest, dose inferred, filed as 0.5)
[8] = at 50.0 µM (retest, dose inferred, filed as 5.0)

Compound | growth inhibition [1, 7] | growth inhibition [1, 8] | growth inhibition ([1]; at 50.0 µM) | growth inhibition [2, 7] | growth inhibition [2, 8] | growth inhibition ([2]; at 50.0 µM) | growth inhibition [3, 7] | growth inhibition [3, 8] | growth inhibition ([3]; at 50.0 µM) | growth inhibition [4, 7] | growth inhibition [4, 8] | growth inhibition ([4]; at 50.0 µM) | growth inhibition [5, 7] | growth inhibition [5, 8] | growth inhibition ([5]; at 50.0 µM) | growth inhibition [6, 7] | growth inhibition [6, 8] | growth inhibition ([6]; at 50.0 µM)
O=S(O)CCCCSSCC(O)C(O)CSSCCCCS(=O)O (stereo not drawn) | -7% (inactive) | 21% (inactive) | 49.4% (inactive) | 12% (inactive) | 44% (inactive) | 56.1% (inactive) | 6% (inactive) | 50% (inactive) | 78.8% (active) | -10% (inactive) | 24% (inactive) | 37% (inactive) | 3% (inactive) | 55% (inactive) | 57.5% (inactive) | 3% (inactive) | 33% (inactive) | 73% (active)
c1ccc(Cc2cc3ccccc3c3ccccc23)cc1 | 4% (inactive) | 14% (inactive) | 20.1% (inactive) | 5% (inactive) | 23% (inactive) | 14.9% (inactive) | 2% (inactive) | -3% (inactive) | -6.6% (inactive) | 16% (inactive) | 6% (inactive) | -0.55% (inactive) | 2% (inactive) | 3% (inactive) | 91.3% (active) | 4% (inactive) | -2% (inactive) | 82.5% (active)
CCOC(=O)/C(=C/c1ccc(OC)c(OC)c1)C(=O)c1ccccc1 | 12% (inactive) | 49% (inactive) | 74.7% (active) | -19% (inactive) | 66% (inactive) | 68% (inactive) | 2% (inactive) | 65% (inactive) | 64.7% (inactive) | 27% (inactive) | 71% (active) | 72.5% (active) | 27% (inactive) | 92% (active) | 78.4% (active) | -7% (inactive) | 80% (active) | 56.5% (inactive)
O=Cc1cc([N+](=O)[O-])cc(CCl)c1O | -119% (inactive) | 26% (inactive) | 20.7% (inactive) | -52% (inactive) | -31% (inactive) | 13.2% (inactive) | -59% (inactive) | -8% (inactive) | 15.2% (inactive) | -58% (inactive) | -17% (inactive) | 20.1% (inactive) | -71% (inactive) | -32% (inactive) | -6.45% (inactive) | -123% (inactive) | -28% (inactive) | 27.9% (inactive)
ON=C(Cc1ccccc1)Cc1ccccc1 | 7% (inactive) | -7% (inactive) | 20.4% (inactive) and 1.3% (inactive) | -4% (inactive) | -8% (inactive) | 5.7% (inactive) and -6.9% (inactive) | 1% (inactive) | 34% (inactive) | 23.2% (inactive) and 82.5% (active) | 2% (inactive) | -8% (inactive) | 46.2% (inactive) and -4.6% (inactive) | -83% (inactive) | -3% (inactive) | -2.8% (inactive) and 17.2% (inactive) | 1% (inactive) | 9% (inactive) | 61.8% (inactive) and 27.9% (inactive)
CC(=O)OC1CCC2(C)C(CCC3C4CCC(OC(C)=O)C4(C)CCC32)O1 (stereo not drawn) | -3% (inactive) | 79% (active) | 36.2% (inactive) | 5% (inactive) | 95% (active) | 15.1% (inactive) | -23% (inactive) | 70% (active) | 43.6% (inactive) | -6% (inactive) | 41% (inactive) | 15% (inactive) | -2% (inactive) | 66% (inactive) | 11.3% (inactive) | 6% (inactive) | 93% (active) | 24.4% (inactive)
COC1/C=C/OC2(C)Oc3c(C)c(O)c4c(c3C2=O)C(=O)C=C(NC(=O)/C(C)=C\C=C\C(C)C2OC(C)(C)OC(C2C)C(C)C(OC(C)=O)C1C)C4=O (stereo not drawn) | 2% (inactive) | 89% (active) | 51.9% (inactive) | 30% (inactive) | 79% (active) | 57.3% (inactive) | -3% (inactive) | 73% (active) | 60.8% (inactive) | 1% (inactive) | 89% (active) | 57% (inactive) | 2% (inactive) | 74% (active) | 45.8% (inactive) | 3% (inactive) | 92% (active) | 60.8% (inactive)
CCN(CC)c1ccc(NC(C(=O)c2ccccc2)c2ccccc2)cc1 (stereo not drawn) | 99% (active) and 2% (inactive) | 99% (active) and 46% (inactive) | 99.4% (active) and 54.9% (inactive) | 97% (active) and 2% (inactive) | 99% (active) and 30% (inactive) | 98.9% (active) and 37.1% (inactive) | 100% (active) and 8% (inactive) | 100% (active) and 83% (active) | 99.2% (active) and 81.2% (active) | 98% (active) and 0% (inactive) | 99% (active) and 7% (inactive) | 98.7% (active) and 42.6% (inactive) | 100% (active) and 2% (inactive) | 99% (active) and 44% (inactive) | 99.2% (active) and 53.5% (inactive) | 99% (active) and 2% (inactive) | 99% (active) and 46% (inactive) | 98.5% (active) and 68.2% (inactive)
O=C(Nc1cc(-c2ccccc2)[nH]n1)c1ccccc1F | 41% (inactive) | 59% (inactive) | 88.1% (active) | 35% (inactive) | 69% (inactive) | 86% (active) | 39% (inactive) | 83% (active) | 92.8% (active) | 30% (inactive) | 54% (inactive) | 66.5% (inactive) | 42% (inactive) | 55% (inactive) | 89.3% (active) | 43% (inactive) | 86% (active) | 89.6% (active)
CCCCCCCCCCCCCCCC[N+](C)(C)Cc1cnc[nH]1 | 99% (active) | 98% (active) | 90.3% (active) | 99% (active) | 99% (active) | 91.2% (active) | 98% (active) | 99% (active) | 91.8% (active) | 95% (active) | 99% (active) | 89.7% (active) | 99% (active) | 99% (active) | 91% (active) | 98% (active) | 98% (active) | 89.1% (active)
Cc1ccc(S(=O)(=O)C23C(N=NC2(C)C)C3(C)C)cc1 (stereo not drawn) | 10% (inactive) | 3% (inactive) | -4.7% (inactive) | 4% (inactive) | -3% (inactive) | -10.6% (inactive) | -16% (inactive) | 4% (inactive) | 1.25% (inactive) | 8% (inactive) | 15% (inactive) | -39.9% (inactive) | 15% (inactive) | -2% (inactive) | -45.8% (inactive) | -1% (inactive) | -16% (inactive) | 8.4% (inactive)
O[Si](c1ccccc1)(c1ccccc1)c1ccccc1.O[Si](c1ccccc1)(c1ccccc1)c1ccccc1.O[Si](c1ccccc1)(c1ccccc1)c1ccccc1.[O]=[V] | 58% (inactive) | 64% (inactive) | 62.1% (inactive) | 37% (inactive) | 50% (inactive) | 67% (inactive) | 46% (inactive) | 58% (inactive) | 70.3% (active) | 15% (inactive) | 31% (inactive) | 27.1% (inactive) | 63% (inactive) | 62% (inactive) | 43.4% (inactive) | 53% (inactive) | 58% (inactive) | 72.6% (active)
NNc1c2ccccc2nc2ccccc12 | 9% (inactive) | 79% (active) | 21.1% (inactive) and 95.8% (active) | 6% (inactive) | 43% (inactive) | 18.4% (inactive) and 85.8% (active) | 1% (inactive) | 47% (inactive) | -10% (inactive) and 94% (active) | 4% (inactive) | 38% (inactive) | -19.1% (inactive) and 92.5% (active) | -5% (inactive) | 48% (inactive) | -21.5% (inactive) and 93.5% (active) | 2% (inactive) | 86% (active) | 8.4% (inactive) and 96.8% (active)
OC1CCC(O)CC1 (stereo not drawn) | -1% (inactive) | 42% (inactive) | 73.8% (active) and 21.8% (inactive) | -3% (inactive) | 3% (inactive) | 20.2% (inactive) and -13.1% (inactive) | 0% (inactive) | 5% (inactive) | 70.2% (active) and -6.75% (inactive) | 2% (inactive) | -3% (inactive) | 8.65% (inactive) and -1.45% (inactive) | 0% (inactive) | 4% (inactive) | 11% (inactive) and -1.95% (inactive) | 0% (inactive) | 10% (inactive) | 67.3% (inactive) and 22% (inactive)
Cc1noc(-c2ccc([N+](=O)[O-])o2)n1 | 6% (inactive) | 85% (active) | 93.5% (active) | -1% (inactive) | 82% (active) | 52.1% (inactive) | 5% (inactive) | 87% (active) | 74.6% (active) | -6% (inactive) | 57% (inactive) | 57.9% (inactive) | 2% (inactive) | 80% (active) | 63.9% (inactive) | 24% (inactive) | 94% (active) | 87.8% (active)
O=C(CNCc1ccccc1)Oc1c(Cl)c(Cl)c(Cl)c(Cl)c1Cl | 3% (inactive) | 32% (inactive) | 72.5% (active) | 22% (inactive) | 43% (inactive) | 62.5% (inactive) | -13% (inactive) | 55% (inactive) | 85.2% (active) | -5% (inactive) | 11% (inactive) | 51.4% (inactive) | -4% (inactive) | 31% (inactive) | 20% (inactive) | 29% (inactive) | 73% (active) | 64.7% (inactive)
